Data published in the supplement of paper PMC10849652.
Targets with a hit are over-represented here; the source holds about 7,900 in all. About 0.6% of all pairs of compound and target were hits.

How the values were obtained:
Experiment in all cases: log2 fold change, soluble protein after heating vs DMSO (PISA); higher = thermal stabilisation; K562 cells, 10 uM, 30 min; active = over 0.2 and 3.5 SD of the protein, either way, in both replicates (recomputed)
[1] = compound: C1=CC=C(C=C1)[C@H](COC2=CC3=C(C=C2)NC(=O)N3)NC(=O)C4=CC=CN(C4=O)CC5=CC(=C(C=C5)F)F
Procedure, shortened: (§1)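 Values are thermal stability changes relative to control samples and are taken from duplicates. They are stated as log2 fold changes. Before quantification by TMTpro 16plex LC-MS/MS with equalised channel sums, K562 cells at 2×10^6 cells/mL were treated with 10 μM compound for 30 min, heated in aliquots for 3 min across 48°C-58°C, pooled, extracted in PBS with 0.5% NP-40 at 4°C, and centrifuged at 21,000xg for 90 min to give the soluble supernatant.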

[2] = compound: CC1=C(SC2=C1C(=N[C@H](C3=NN=C(N32)C)CC(=O)N)C4=CC=C(C=C4)Cl)C
Procedure, shortened: as §1

[3] = compound: CC1=C2C(=CC=C1)N=C(N(C2=O)C3=CC=CC=C3C)CN4C=NC5=C(N=CN=C54)N
Procedure, shortened: as §1

[4] = compound: Cc1sc2c(c1C)C(c1ccc(Cl)cc1)=N[C@@H](CC(=O)OC(C)(C)C)c1nnc(C)n1-2
Procedure, shortened: as §1

[5] = compound: c1ccc([C@@H]2C[C@H]2NC2CCNCC2)cc1
Procedure, shortened: as §1

Measured: log2 fold change

MRPS9 (UniProt P82933)
inactive: [1] -0.001 | [2] 0.008 | [3] -0.025 | [4] 0.034 | [5] 0.025

MTHFD1 (UniProt P11586)
inactive: [1] -0.059 | [2] 0.024 | [3] 0.018 | [4] -0.013 | [5] -0.019

MT-ND1 (UniProt P03886)
UniProt P03886, sequence (P03886 whole entry, looked up): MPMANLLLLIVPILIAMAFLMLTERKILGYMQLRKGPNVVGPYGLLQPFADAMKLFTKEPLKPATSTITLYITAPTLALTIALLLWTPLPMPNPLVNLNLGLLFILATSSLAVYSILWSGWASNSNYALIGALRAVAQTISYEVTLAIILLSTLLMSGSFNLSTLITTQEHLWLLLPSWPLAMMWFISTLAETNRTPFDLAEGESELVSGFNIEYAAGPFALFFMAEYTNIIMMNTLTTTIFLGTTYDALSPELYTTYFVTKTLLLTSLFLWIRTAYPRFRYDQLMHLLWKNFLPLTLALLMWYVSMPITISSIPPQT
inactive: [1] -0.024 | [2] -0.12 | [3] -0.24 | [4] -0.102 | [5] 0.177

PAFAH1B2 (UniProt P68402)
inactive: [1] -0.042 | [2] -0.078 | [3] 0.078 | [4] 0.004 | [5] 0.082

MRPS26 (UniProt Q9BYN8)
inactive: [1] -0.075 | [2] 0.061 | [3] -0.012 | [4] -0.009 | [5] 0.013

NUDT16 (UniProt Q96DE0)
inactive: [1] 0.029 | [2] 0.085 | [3] -0.045 | [4] -0.075 | [5] -0.006

MORF4L2 (UniProt Q15014)
inactive: [1] 0.089 | [2] 0.001 | [3] -0.002 | [4] 0.028 | [5] 0.091

OGFOD1 (UniProt Q8N543)
inactive: [1] -0.02 | [2] 0.047 | [3] 0.041 | [4] -0.015 | [5] -0.007

NDUFS7 (UniProt O75251)
inactive: [1] 0 | [2] 0.062 | [3] 0.015 | [4] -0.051 | [5] -0.022

OGFR (UniProt Q9NZT2)
inactive: [1] -0.016 | [2] -0.057 | [3] 0.016 | [4] 0.095 | [5] -0.046

MUL1 (UniProt Q969V5)
inactive: [1] -0.002 | [2] 0.006 | [3] 0.044 | [4] -0.107 | [5] 0.02

MPHOSPH10 (UniProt O00566)
UniProt O00566, sequence (O00566 whole entry, looked up): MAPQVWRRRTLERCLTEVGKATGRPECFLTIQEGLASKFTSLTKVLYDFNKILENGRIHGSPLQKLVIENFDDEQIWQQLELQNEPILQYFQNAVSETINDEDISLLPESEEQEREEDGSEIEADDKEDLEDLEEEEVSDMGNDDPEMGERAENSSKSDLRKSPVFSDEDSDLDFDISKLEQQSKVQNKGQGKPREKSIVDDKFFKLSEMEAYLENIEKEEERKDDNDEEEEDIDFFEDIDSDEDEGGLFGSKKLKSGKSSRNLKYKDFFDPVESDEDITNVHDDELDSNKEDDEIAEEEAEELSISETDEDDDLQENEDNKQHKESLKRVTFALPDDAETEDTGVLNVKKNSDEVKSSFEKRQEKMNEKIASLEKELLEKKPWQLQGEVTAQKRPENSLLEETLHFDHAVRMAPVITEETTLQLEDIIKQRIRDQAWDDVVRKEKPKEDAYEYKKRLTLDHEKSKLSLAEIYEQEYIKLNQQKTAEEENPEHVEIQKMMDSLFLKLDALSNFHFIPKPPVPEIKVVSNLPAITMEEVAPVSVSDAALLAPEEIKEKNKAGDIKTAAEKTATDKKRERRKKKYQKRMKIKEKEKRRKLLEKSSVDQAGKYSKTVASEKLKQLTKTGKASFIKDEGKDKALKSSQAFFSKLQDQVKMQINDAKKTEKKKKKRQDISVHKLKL
inactive: [1] 0.023 | [2] -0.279 | [3] -0.206 | [4] 0.094 | [5] -0.024

NMNAT1 (UniProt Q9HAN9)
UniProt Q9HAN9, sequence (Q9HAN9 whole entry, looked up): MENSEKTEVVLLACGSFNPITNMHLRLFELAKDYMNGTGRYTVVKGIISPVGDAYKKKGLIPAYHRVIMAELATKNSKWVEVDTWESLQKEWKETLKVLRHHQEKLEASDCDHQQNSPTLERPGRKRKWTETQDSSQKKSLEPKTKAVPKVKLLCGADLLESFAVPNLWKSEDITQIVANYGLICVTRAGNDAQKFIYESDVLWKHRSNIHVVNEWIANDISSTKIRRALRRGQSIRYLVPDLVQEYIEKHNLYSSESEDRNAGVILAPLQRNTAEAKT
inactive: [1] 0.1 | [2] -0.055 | [3] -0.088 | [4] 0.304 | [5] 0.02

MKRN2 (UniProt Q9H000)
inactive: [1] 0.029 | [2] 0.046 | [3] 0.143 | [4] 0.122 | [5] -0.017

NFX1 (UniProt Q12986)
UniProt Q12986, sequence (Q12986 whole entry, looked up): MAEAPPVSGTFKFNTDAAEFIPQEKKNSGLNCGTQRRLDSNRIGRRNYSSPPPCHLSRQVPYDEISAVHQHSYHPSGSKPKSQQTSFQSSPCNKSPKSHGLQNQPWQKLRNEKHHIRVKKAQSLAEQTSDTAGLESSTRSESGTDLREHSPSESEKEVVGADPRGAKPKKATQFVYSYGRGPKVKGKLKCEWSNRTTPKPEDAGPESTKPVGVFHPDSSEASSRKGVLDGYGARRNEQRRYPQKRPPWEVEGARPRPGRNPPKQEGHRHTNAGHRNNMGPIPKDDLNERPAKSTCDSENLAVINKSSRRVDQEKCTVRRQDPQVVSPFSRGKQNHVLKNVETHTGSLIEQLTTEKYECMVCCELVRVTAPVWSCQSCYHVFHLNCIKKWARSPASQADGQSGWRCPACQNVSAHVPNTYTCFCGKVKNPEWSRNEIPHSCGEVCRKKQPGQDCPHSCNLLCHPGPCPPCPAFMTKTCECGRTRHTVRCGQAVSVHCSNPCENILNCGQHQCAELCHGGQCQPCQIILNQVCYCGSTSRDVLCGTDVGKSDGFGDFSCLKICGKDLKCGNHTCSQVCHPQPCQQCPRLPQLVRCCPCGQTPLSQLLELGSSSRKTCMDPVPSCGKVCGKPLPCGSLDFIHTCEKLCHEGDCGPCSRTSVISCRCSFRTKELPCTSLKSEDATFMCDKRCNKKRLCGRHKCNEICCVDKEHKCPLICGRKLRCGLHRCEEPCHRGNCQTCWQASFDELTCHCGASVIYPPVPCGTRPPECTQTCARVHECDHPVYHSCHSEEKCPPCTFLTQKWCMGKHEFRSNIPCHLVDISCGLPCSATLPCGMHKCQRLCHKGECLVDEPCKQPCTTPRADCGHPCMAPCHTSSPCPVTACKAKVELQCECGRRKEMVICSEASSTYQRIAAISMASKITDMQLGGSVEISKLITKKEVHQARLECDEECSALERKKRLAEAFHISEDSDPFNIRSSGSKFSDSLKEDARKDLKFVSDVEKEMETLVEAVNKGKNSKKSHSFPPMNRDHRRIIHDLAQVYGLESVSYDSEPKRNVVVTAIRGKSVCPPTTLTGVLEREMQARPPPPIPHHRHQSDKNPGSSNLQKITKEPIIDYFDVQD
inactive: [1] -0.011 | [2] -0.161 | [3] -0.068 | [4] 0.115 | [5] -0.163

NR2C2 isoform 2 (UniProt P49116)
inactive: [1] -0.011 | [2] 0.046 | [3] 0.059 | [4] 0.042 | [5] 0.024

NIPSNAP3B (UniProt Q9BS92)
inactive: [1] 0.045 | [2] -0.031 | [3] 0.017 | [4] -0.021 | [5] 0.099

NOLC1 isoform 2 (UniProt Q14978)
UniProt Q14978, sequence (Q14978 whole entry, looked up): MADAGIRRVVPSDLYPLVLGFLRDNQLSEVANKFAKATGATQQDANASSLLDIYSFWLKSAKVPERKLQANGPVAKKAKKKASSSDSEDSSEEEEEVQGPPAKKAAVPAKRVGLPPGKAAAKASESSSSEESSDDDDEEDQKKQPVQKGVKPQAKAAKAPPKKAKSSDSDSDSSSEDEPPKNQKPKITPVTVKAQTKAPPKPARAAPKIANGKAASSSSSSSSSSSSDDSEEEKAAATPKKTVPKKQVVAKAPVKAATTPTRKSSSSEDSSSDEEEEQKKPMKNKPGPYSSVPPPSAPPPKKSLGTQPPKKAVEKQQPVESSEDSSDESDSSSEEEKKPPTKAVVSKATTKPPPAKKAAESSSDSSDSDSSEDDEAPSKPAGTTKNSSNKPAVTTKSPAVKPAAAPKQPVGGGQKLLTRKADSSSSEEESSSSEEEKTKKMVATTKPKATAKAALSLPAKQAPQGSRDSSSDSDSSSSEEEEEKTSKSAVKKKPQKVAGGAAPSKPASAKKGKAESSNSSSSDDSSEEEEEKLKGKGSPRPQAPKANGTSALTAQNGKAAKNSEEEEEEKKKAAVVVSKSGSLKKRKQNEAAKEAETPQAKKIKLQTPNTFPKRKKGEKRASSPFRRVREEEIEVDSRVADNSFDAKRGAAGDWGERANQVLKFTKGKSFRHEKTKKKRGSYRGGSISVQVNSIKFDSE
inactive: [1] 0 | [2] -0.029 | [3] 0.002 | [4] -0.012 | [5] 0.108

ORC5 (UniProt O43913)
UniProt O43913, sequence (O43913 whole entry, looked up): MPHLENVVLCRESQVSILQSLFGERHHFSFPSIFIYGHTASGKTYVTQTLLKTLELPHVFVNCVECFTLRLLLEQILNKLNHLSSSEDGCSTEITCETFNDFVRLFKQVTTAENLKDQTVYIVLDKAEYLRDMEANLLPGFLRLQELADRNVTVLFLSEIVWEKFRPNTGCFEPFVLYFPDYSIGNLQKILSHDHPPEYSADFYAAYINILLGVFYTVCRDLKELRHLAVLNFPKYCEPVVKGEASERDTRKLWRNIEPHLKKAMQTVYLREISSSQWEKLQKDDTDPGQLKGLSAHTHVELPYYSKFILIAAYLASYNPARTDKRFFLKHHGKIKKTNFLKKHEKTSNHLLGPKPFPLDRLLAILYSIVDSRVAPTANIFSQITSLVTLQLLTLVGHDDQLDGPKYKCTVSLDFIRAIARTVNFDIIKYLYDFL
inactive: [1] -0.081 | [2] 0.02 | [3] 0.144 | [4] -0.016 | [5] -0.044

MRPS31 (UniProt Q92665)
inactive: [1] -0.042 | [2] 0.028 | [3] 0.021 | [4] 0.044 | [5] -0.031

NIBAN1 (UniProt Q9BZQ8)
inactive: [1] -0.017 | [2] 0.015 | [3] 0.056 | [4] 0.028 | [5] 0.03

NIPSNAP2 (UniProt O75323)
UniProt O75323, sequence (O75323 whole entry, looked up): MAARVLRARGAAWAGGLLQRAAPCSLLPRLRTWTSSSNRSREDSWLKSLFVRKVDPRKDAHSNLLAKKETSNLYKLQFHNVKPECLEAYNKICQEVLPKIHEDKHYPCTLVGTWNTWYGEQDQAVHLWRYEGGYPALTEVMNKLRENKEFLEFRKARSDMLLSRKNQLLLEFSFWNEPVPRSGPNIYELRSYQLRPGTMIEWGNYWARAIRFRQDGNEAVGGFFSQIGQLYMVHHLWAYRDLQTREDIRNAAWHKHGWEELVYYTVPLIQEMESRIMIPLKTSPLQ
inactive: [1] -0.038 | [2] 0.008 | [3] 0.036 | [4] -0.019 | [5] -0.051

OAT (UniProt P04181)
inactive: [1] -0.019 | [2] 0.083 | [3] 0.05 | [4] -0.024 | [5] -0.045

OXSR1 (UniProt O95747)
UniProt O95747, sequence (O95747 whole entry, looked up): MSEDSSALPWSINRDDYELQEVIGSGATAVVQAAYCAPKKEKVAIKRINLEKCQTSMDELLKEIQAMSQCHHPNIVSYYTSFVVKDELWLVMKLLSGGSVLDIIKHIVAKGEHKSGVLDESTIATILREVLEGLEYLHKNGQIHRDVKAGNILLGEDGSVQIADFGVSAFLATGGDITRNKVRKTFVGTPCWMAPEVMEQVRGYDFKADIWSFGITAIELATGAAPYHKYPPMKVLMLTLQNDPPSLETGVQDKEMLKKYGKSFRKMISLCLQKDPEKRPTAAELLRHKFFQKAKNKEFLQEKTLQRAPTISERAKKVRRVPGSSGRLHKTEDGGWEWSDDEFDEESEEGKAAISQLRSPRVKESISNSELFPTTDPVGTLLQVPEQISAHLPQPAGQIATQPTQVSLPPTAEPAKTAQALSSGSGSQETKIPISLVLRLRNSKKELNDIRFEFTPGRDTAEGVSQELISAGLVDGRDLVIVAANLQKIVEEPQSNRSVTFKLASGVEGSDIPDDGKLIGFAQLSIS
inactive: [1] -0.039 | [2] 0.048 | [3] 0.096 | [4] -0.003 | [5] -0.03

MIS12 (UniProt Q9H081)
inactive: [1] -0.02 | [2] 0.013 | [3] 0.064 | [4] -0.117 | [5] -0.022

MSH6 (UniProt P52701)
inactive: [1] -0.24 | [2] 0.08 | [3] 0.127 | [4] -0.056 | [5] -0.008

OGFOD2 (UniProt Q6N063)
inactive: [1] 0.124 | [2] 0.097 | [3] 0.024 | [4] 0.091 | [5] 0.053

NFATC2IP (UniProt Q8NCF5)
inactive: [1] -0.051 | [2] 0.18 | [3] 0.039 | [4] -0.088 | [5] 0.156

MRPL46 (UniProt Q9H2W6)
inactive: [1] 0 | [2] -0.1 | [3] -0.037 | [4] 0.009 | [5] 0.026

NDUFAF6 (UniProt Q330K2)
inactive: [1] -0.048 | [2] 0.003 | [3] -0.006 | [4] 0.063 | [5] 0.024

NCAPH (UniProt Q15003)
inactive: [1] -0.067 | [2] 0.011 | [3] 0.109 | [4] -0.007 | [5] 0.001

MON2 isoform 5 (UniProt Q7Z3U7)
inactive: [1] -0.023 | [2] 0.016 | [3] 0.109 | [4] -0.025 | [5] -0.073

MXRA7 (UniProt P84157)
UniProt P84157, sequence (P84157 whole entry, looked up): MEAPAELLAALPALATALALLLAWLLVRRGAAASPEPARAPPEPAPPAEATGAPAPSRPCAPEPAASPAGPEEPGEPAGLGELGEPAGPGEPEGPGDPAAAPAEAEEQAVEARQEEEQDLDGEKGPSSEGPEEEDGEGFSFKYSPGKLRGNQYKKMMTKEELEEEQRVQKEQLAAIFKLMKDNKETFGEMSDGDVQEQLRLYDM
inactive: [1] 0.008 | [2] 0.167 | [3] 0.293 | [4] 0.002 | [5] 0.024

NSMCE2 (UniProt Q96MF7)
inactive: [1] 0.074 | [2] 0.031 | [3] 0.075 | [4] 0.004 | [5] -0.017

NANS (UniProt Q9NR45)
UniProt Q9NR45, sequence (Q9NR45 whole entry, looked up): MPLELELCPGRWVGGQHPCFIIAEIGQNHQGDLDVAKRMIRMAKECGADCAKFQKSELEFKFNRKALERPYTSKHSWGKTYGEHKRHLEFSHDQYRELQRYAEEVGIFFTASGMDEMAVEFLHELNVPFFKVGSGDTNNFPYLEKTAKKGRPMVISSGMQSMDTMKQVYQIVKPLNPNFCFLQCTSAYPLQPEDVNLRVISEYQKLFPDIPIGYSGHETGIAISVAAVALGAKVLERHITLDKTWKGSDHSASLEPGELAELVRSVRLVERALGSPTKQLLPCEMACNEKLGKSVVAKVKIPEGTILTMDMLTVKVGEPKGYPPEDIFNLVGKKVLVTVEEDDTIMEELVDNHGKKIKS
inactive: [1] -0.031 | [2] 0.065 | [3] 0.071 | [4] -0.015 | [5] -0.024

NME7 (UniProt Q9Y5B8)
inactive: [1] -0.112 | [2] 0.098 | [3] 0.175 | [4] 0.096 | [5] -0.038

NUDCD2 (UniProt Q8WVJ2)
inactive: [1] -0.037 | [2] 0.113 | [3] 0.099 | [4] 0.017 | [5] 0.037
